Consider 26 compounds from PubChem BioAssay (NCI).

About 83,000 compounds went through this panel and 20% of them were active in at least one assay; those are over-represented in the sample as a whole.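 Activity criterion: percent growth below 10, measured after cells in 96-well plates were exposed to a single compound concentration for 48 hours.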 A number with no mark means an inactive call. Activity calls are given as the source filed them.

This assay concerns HL-60(TB) leukemia. Briefly: NCI-60 one-dose screen, 48 h (100 = growth as untreated, 0 = no growth, -100 = all killed). As to conditions: 10 µM unless noted.
Consider `CC(C)(C)CC(C)(C)Nc1c(-c2ccncc2)nc2cnccn12`, for which the growth is 102%.

As for `C=C(C)C1CCC2(C(=O)O)CCC3(C)C(CCC4C5(C)CCC(OC(=O)NCc6ccccc6)C(C)(C)C5CCC43C)C12` (stereo unspecified), the growth was 23%.

For `NS(=O)(=O)c1cc(Br)c2c(c1)S(=O)(=O)NCN2`, the growth was 71.2%.

`CN(C)c1ncnc2c1ncn2C1CCCCO1` (stereo unspecified): the growth is 96.3%.

For `O=C1/C(=C\c2cccn2C(=O)c2ccccc2)c2ccccc2N1c1c(Cl)cccc1Cl`, the growth is 9.37% (active).

On to `CCN(CC)c1ccc(CNc2ccnc3ccccc23)cc1`, for which the growth is 33.6%.

For `C[n+]1cc2cc3c(cc2c2ccccc21)OCO3`, the growth is 87.5%.

Take `C=CCn1c(SCC(=O)Nc2ccc(C(=O)/C=C/c3ccc(OC)cc3)cc2)nnc1-c1ccc(OC)c(OC)c1`: the growth is 58.5%.

Regarding `COc1cc2c(cc1OCCCCCOc1ccc(-n3c(C)nc4ccccc4c3=O)cc1)N=C[C@@H]1CCCN1C2=O`, the growth was -33.8% (active).

As for `C=C(C)[C@@H]1CC[C@]2(COC(C)=O)CC[C@]3(C)[C@H](CC[C@@H]4[C@@]5(C)CCCN(C(C)=O)C(C)(C)[C@@H]5CC[C@]43C)[C@@H]12`, the growth is -29.2% (active).

Consider `O=C(Nc1ccc(Cl)c(Cl)c1)NS(=O)(=O)c1cnccc1Oc1ccc(F)cc1`, for which the growth was 54%.

For `COc1ccc(-c2cc(/C=C3\C(=O)Nc4ccc(OC)cc43)[nH]n2)cc1`, the growth is -0.36% (active).

Regarding `FC(F)(F)c1ccc(-c2cnc(Cl)nc2N2CCC3(CC2)OCCO3)cc1`, the growth was 83.6%.

Take `CCOC(=O)C1=C(Nc2ccc(OC)cc2)C(N)=NC1=N`: the growth is 3.35% (active).

On to `Cc1ccc(-c2c3c(N)c4c(nc3nc3c2c(C)nn3-c2ccccc2)CCCC4)cc1`, for which the growth was 98.5%.

Consider `CCCCCCCCCCCCC1CCC/C=C\CCC(=O)O1` (stereo unspecified), for which the growth was 88.6%.

`COC(=O)c1c[n+]([O-])ccc1OC`: the growth is 106%.

Turning to `C[N+]1(CC2CO2)CCCCCC1` (stereo unspecified), the growth is 109%.

On to `O=C(O)/C(=C/c1ccc(O)cc1)c1ccccc1`, for which the growth is 96%.

As for `CC1SC(c2cccc(Oc3ccccc3)c2)N(CCc2cccs2)C1=O` (stereo unspecified), the growth was -21.9% (active).

Turning to `S=C1CCCCCN1`, the growth was 107%.

Take `COc1cc(/C=C/C(=O)c2cccc(-n3cc(-c4ccccc4)[nH]c3=O)c2)ccc1O`: the growth is 3.49% (active).

For the compound `COc1ccc(/C=C/C(=O)c2ccc(O)c(CN3CCN(c4cc5c(cc4F)c(=O)c(C(=O)O)cn5C4CC4)CC3)c2)cc1`, the growth is 0.375% (active).

Consider `COc1ccc(/C=C/c2n[nH]c3ccc(N4CCOC4=O)cc23)cc1`, for which the growth was -27.5% (active).

As for `NC(=O)c1ccc(-c2cccc3c(=O)nc(N4CCOCC4)oc23)cc1`, the growth was 97.5%.

As to `O=C(CSc1nnc(-c2cc(-c3ccccc3)nc3ccccc23)o1)c1ccc(Br)cc1`, the growth was 99.4%.
